Screens deposited in PubChem by Center for Chemical Genomics, University of Michigan.
This is one part of a sample in which hits are shown more often than they occur.
Dicer processing – human Dicer pre-microRNA cleavage inhibition; cat-ELCCA pre-miR-21 Dicer processing, chemiluminescence; stronger effect = higher value; actives 6% (n = 47,000); z-score at 25 µM; Q9UPY3; in the data active = z-score above about 3, passing the limit was not always enough;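 also: higher signal means more uncleaved substrate so more Dicer inhibition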
Target sequence (Q9UPY3 whole entry, looked up): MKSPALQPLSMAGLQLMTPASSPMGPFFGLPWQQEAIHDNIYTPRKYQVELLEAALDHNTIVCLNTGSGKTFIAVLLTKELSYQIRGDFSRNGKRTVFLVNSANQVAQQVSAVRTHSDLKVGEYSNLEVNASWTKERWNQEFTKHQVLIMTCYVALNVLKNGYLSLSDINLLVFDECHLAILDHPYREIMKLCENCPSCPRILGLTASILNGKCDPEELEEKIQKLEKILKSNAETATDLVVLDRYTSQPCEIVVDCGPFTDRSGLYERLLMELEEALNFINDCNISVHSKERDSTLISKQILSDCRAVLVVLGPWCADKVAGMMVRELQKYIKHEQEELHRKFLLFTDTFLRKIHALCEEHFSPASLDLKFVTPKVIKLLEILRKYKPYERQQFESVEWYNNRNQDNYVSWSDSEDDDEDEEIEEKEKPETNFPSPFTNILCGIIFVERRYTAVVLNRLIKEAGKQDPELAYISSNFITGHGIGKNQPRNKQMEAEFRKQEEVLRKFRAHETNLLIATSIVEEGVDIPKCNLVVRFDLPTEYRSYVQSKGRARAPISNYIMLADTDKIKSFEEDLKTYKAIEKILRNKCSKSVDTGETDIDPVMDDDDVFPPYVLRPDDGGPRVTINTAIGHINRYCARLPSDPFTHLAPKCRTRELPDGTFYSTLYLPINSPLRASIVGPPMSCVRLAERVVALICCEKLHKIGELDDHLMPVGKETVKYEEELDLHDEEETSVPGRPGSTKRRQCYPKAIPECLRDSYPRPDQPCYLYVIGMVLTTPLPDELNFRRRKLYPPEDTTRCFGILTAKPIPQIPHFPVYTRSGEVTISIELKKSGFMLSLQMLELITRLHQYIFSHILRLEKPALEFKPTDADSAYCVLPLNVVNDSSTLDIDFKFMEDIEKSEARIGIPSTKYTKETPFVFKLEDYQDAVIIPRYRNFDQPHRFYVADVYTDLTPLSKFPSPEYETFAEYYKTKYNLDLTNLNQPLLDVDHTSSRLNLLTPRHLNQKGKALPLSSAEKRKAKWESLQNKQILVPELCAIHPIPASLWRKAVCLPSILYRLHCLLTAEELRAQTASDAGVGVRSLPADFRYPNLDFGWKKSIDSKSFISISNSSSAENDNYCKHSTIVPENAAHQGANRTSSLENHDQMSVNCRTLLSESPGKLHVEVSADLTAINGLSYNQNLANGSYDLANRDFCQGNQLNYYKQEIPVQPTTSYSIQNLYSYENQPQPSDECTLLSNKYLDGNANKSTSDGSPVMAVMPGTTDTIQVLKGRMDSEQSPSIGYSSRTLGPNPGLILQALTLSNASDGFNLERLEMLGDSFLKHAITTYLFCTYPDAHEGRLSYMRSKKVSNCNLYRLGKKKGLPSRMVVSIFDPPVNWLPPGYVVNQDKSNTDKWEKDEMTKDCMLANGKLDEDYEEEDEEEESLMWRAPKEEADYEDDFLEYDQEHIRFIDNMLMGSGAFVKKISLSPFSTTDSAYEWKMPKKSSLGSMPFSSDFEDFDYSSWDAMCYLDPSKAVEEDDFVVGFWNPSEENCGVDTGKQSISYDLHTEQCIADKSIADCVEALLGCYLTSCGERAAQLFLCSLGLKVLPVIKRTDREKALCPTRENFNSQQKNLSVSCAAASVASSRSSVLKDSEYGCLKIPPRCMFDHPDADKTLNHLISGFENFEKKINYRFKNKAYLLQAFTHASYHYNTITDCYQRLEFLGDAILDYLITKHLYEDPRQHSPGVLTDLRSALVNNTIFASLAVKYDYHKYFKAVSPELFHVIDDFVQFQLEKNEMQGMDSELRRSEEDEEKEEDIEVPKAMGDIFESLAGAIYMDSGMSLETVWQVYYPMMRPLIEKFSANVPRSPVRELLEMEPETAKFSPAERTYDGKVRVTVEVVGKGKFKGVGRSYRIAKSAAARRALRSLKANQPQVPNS
A number is an active result; 0 = inactive.

SMILES | Dicer processing
COc1ccccc1NC(=S)Nc1ccccn1 | 0
COC(=O)c1cnc(Nc2ccccc2C)c([N+](=O)[O-])c1 | 0
Cc1ccc(S(=O)(=O)N/N=C/c2ccc3ccccc3c2O)cc1 | 3.25
COc1ccccc1C1CCN(c2ccc(C3OCCCO3)cc2[N+](=O)[O-])CC1 | 0
Nc1cc(-c2nc3ccccc3[nH]2)n[nH]c1=O | 0
CC(C)Sc1sc(C(=O)O)c(-c2ccc(Cl)cc2)c1C#N | 4.1
C=CCOC(=O)C1=C(C)NC2=C(C(=O)CC(C)(C)C2)C1c1cc(Cl)c(O)c(OC)c1 (configuration not stated) | 0
CCOC(=O)/C(C#N)=C/N=C(N/N=C(\C)c1ccc(Br)cc1)SC | 0
O=C(c1sc2ccccc2c1Cl)N1CCOCC1 | 0
O=C(Nc1sc2c(c1C(=O)Nc1ccccc1)CCCCC2)c1ccco1 | 0
O=[N+]([O-])C1=Cc2cc(Cl)ccc2OC1c1c(Cl)cccc1Cl (configuration not stated) | 0
CCN(C(=O)c1cccc(OC)c1)c1cccc2ccccc12 | 0
CCCN/C(C)=C(/C(=O)OCC)C(=S)Nc1ccc(OCC)cc1 | 0
CCOc1ccc(-c2oc3ccc(C)cc3c(=O)c2O)cc1OC | 0
CCN(CCS(=O)(=O)c1ccccc1)S(=O)(=O)c1ccc(C)cc1 | 4.5
CCOc1ccc(C2CC(=O)Nc3nc(N)[nH]c(=O)c32)cc1 (configuration not stated) | 0
COc1ccc(NS(=O)(=O)c2ccc3c(c2)OCCO3)c(OC)c1 | 0
O=C(C1CCCCC1)N1CCN(c2ccc([N+](=O)[O-])cc2-n2cccc2)CC1 | 0
COc1ccc2c(c1)C(=O)N(c1ccc(C)cc1)C(=O)C2 | 0
CCOC(=O)c1sc2nc(C)nc(N3CCN(C)CC3)c2c1C | 0
COc1ccc(C2C(C(=O)OCc3ccccc3)=C(C)Nc3nnnn32)cc1OC (configuration not stated) | 0
CCCCN(CCCC)CCCn1cnc2ncccc2c1=O | 0
Cc1nnc(N2C(=O)C(=O)/C(=C(/O)c3ccc(F)cc3)C2c2ccc(Cl)cc2)s1 (configuration not stated) | 0
CCCCCOC(=O)C1=C(C)NC2=C(C(=O)CCC2)C1c1ccc(OCC)c(OC)c1 (configuration not stated) | 4.2
Cc1c(C(=O)O)ccc2c1NC(c1ccc(C(C)C)cc1)C1CC=CC21 (configuration not stated) | 3.36
SMILES | Dicer processing
Cc1csc2ncnc(N3CCN(S(=O)(=O)c4ccc(Cl)cc4)CC3)c12 | 0
COc1ccc(CNCc2ccc(Br)cc2)c(OC)c1 | 0
O=C(Nc1nnc(CCSc2ccc3ccccc3c2)s1)c1ccco1 | 0
Cc1ccc2c(c1)-c1cc(C)nn1C(c1ccc(O)cc1O)N2 (configuration not stated) | 3.71
CC(C)CC1CC(C)(c2csc(Nc3ccccc3)n2)OC1=O (configuration not stated) | 0
O=S(=O)(c1ccccc1)N1CCCC1c1cccs1 (configuration not stated) | 0
CCOc1cc(C(Nc2ccccn2)c2ccc3cccnc3c2O)ccc1O (configuration not stated) | 0
C(=N\Nc1nc2ccccc2s1)/c1cccs1 | 0
O=C(O)C1CC(=O)N(c2ccc(-c3csnn3)cc2)C1 (configuration not stated) | 0
Nc1nonc1-c1nc2ccccc2n1CC(=O)N1CCN(c2ccc(F)cc2)CC1 | 3.44
COC(=O)CCCCCCCC(=O)Nc1nccs1 | 0
CC(C)(C)c1cc2nc(C(F)(F)F)cc(NNC(=O)c3ccc(Cl)cc3)n2n1 | 5.2
CC(NC1=CC(=O)OC12CCCCC2)c1ccccc1 (configuration not stated) | 0
CC(C)C(=O)N(c1ccc2oc(=O)sc2c1)S(=O)(=O)c1cccs1 | 0
COC(=O)CSc1cc(C)nc2ccccc12 | 0
COc1ccc(C(Nc2cc(C)ccn2)c2ccc3cccnc3c2O)cc1OC (configuration not stated) | 11.3
COc1cc(C2C(C(=O)OCc3ccccc3)=C(C)NC3=C2C(=O)CC(C)(C)C3)cc(Cl)c1O (configuration not stated) | 0
Cc1nonc1NC(=O)N1CCOCC1 | 5.94
O=C1CC(c2nc3ccccc3n2Cc2ccccc2Cl)CN1c1ccccc1 (configuration not stated) | 4
Cn1nnnc1SCC(=O)Nc1cccc(O)c1 | 0
O=C(CSc1nnc(Cc2cccs2)n1-c1ccccc1)c1c[nH]c2ccccc12 | 0
COc1ccc(COC(=O)C2=C(C)NC3=C(C(=O)CCC3)C2c2cc(OC)ccc2OC)cc1 (configuration not stated) | 0
CC(C)OC(=O)CSc1n[nH]c(=O)[nH]c1=O | 0
O=C(Nc1cnc2sc3ccccc3n2c1=O)c1ccc(F)cc1 | 0
Cc1cc(C)nc(SCC(=O)c2c(C)[nH]c3ccccc23)n1 | 0
SMILES | Dicer processing
CCOc1cc(C2NC(=O)c3c(sc4c3CCCC4)N2)ccc1O (configuration not stated) | 0
COCOc1ccc(C(=O)O)cc1OC | 0
COc1cccc(Oc2ccc(NC(=O)c3cc4cc(Br)ccc4o3)cn2)c1 | 3.1
CS(=O)(=O)NCc1ccc(Cl)cc1 | 0
COC(=O)C1=C(C)N=C2SCCC(=O)N2C1c1ccc(C(C)(C)C)cc1 (configuration not stated) | 0
Cc1cc2n(n1)C(c1cccc(Cl)c1)Nc1c(C)cccc1-2 (configuration not stated) | 6.22
CC(=O)c1sc2nnc(-c3ccccc3)c(-c3ccccc3)c2c1N | 0
O=C(Nc1nnc(COc2ccc(Cl)cc2)s1)c1ccco1 | 4
Cc1ccc(-c2nc(NC(=O)CSc3nnc(C)s3)ns2)cc1 | 0
COc1c(Br)cc([N+](=O)[O-])c(OC)c1C(=O)NC(=O)Nc1c(Cl)cc([N+](=O)[O-])cc1Cl | 0
CCCCc1ccc(NC(=O)Nc2cc(C(C)(C)C)nn2C)cc1 | 0
Cc1ccc(NC(=O)NN2CC(=O)N(c3ccccc3F)CC2=O)cc1 | 4.8
COc1ccc(N=Nc2c(O)c(O)cc3ccccc23)cc1 | 0
COC(=O)c1sc(N2C(=O)c3oc4ccccc4c(=O)c3C2c2cccc(Cl)c2)nc1C (configuration not stated) | 0
CC(=O)n1ccc(-c2cccc([N+](=O)[O-])c2)n1 | 0
COc1cccc(C2C(C(=O)OC(C)C)=C(C)NC3=C2C(=O)CC(c2cccs2)C3)c1OC (configuration not stated) | 0
C=CCOC(=O)c1sc(N2C(=O)c3oc4ccc(C)cc4c(=O)c3C2c2ccc(O)cc2)nc1C (configuration not stated) | 3.3
Cc1ccc(S(=O)(=O)N2CCN(S(=O)(=O)c3ccccc3)C2c2ccc(N(C)C)cc2)cc1 (configuration not stated) | 0
CC1(C)SC(c2ccc(F)cc2)N[C@H]1C(=O)O (some centres not stated) | 0
CCC(C)NC(=O)CN1C(=O)c2cccc3cccc1c23 (configuration not stated) | 0
CCOC(=O)N1CCC(N2CCN(S(=O)(=O)c3ccc(OC)cc3)CC2)CC1 | 0
Cc1cc(C)c2oc(-c3cccc(N)c3)nc2c1 | 0
O=[N+]([O-])c1cccnc1Oc1ccc(Oc2ncccc2[N+](=O)[O-])c(-c2ccccc2)c1 | 0
Cc1ccc(C2C3=C(Nc4c2c(=O)[nH]c(=O)n4C)c2ccccc2C3=O)cc1Cl (configuration not stated) | 0
